{
  "source": "the supplement of paper PMC10849652",
  "note": "The full data set covers some 7,900 targets. This sample favours those with a hit. About 0.6% of all pairs of compound and target were hits. A number with no mark means an inactive call.",
  "data": [
    {"compound": "Cc1sc2c(c1C)C(c1ccc(Cl)cc1)=N[C@@H](CC(=O)OC(C)(C)C)c1nnc(C)n1-2", "experiment": "log2 fold change, soluble protein after heating vs DMSO (PISA); higher = thermal stabilisation; K562 cells, 10 uM, 30 min; active = over 0.2 and 3.5 SD of the protein, either way, in both replicates (recomputed)", "outline": "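Quantification of soluble protein used TMTpro 16plex LC-MS/MS, with channel sums equalised. Samples were the supernatant after 21,000xg for 90 min of pooled aliquots from K562 cells (2×10^6 cells/mL) treated with 10 μM compound for 30 min, heated for 3 min over 48°C-58°C, and extracted in PBS with 0.5% NP-40 at 4°C. Values, from duplicates, describe thermal stability against control samples on a log2 fold-change scale.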", "values": [
      {"target": "YIPF4 (UniProt Q9BSR8)", "sequence (Q9BSR8 whole entry, looked up)": "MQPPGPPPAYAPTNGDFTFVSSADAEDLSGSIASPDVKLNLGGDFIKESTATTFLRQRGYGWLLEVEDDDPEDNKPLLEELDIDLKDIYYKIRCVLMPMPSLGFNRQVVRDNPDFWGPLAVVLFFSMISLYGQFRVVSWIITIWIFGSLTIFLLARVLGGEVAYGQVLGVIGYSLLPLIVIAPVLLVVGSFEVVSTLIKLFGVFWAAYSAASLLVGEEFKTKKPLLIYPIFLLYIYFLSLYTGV", "log2 fold change": 0.027},
      {"target": "ZNF580 (UniProt Q9UK33)", "log2 fold change": 0.029},
      {"target": "ZBTB17 isoform 2 (UniProt Q13105)", "log2 fold change": -0.019},
      {"target": "ZC3H18 (UniProt Q86VM9)", "log2 fold change": 0.021},
      {"target": "ZC3HC1 (UniProt Q86WB0)", "sequence (Q86WB0 whole entry, looked up)": "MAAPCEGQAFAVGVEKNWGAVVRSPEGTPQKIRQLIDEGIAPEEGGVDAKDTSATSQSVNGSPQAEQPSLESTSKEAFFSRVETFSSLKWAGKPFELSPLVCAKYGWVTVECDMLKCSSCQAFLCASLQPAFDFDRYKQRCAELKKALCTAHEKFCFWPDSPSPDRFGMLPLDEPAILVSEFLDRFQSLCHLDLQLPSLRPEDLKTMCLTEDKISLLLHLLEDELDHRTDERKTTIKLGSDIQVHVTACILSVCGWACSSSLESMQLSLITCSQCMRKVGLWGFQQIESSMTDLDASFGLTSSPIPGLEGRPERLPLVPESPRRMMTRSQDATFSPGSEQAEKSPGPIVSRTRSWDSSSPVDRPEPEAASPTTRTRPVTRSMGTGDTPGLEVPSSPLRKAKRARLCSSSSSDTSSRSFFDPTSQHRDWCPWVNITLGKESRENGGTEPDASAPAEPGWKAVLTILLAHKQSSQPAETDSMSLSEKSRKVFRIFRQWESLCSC", "log2 fold change": -0.032},
      {"target": "ZMYM3 (UniProt Q14202)", "log2 fold change": 0.043},
      {"target": "YWHAZ (UniProt P63104)", "log2 fold change": -0.033},
      {"target": "ZDHHC20 (UniProt Q5W0Z9)", "sequence (Q5W0Z9 whole entry, looked up)": "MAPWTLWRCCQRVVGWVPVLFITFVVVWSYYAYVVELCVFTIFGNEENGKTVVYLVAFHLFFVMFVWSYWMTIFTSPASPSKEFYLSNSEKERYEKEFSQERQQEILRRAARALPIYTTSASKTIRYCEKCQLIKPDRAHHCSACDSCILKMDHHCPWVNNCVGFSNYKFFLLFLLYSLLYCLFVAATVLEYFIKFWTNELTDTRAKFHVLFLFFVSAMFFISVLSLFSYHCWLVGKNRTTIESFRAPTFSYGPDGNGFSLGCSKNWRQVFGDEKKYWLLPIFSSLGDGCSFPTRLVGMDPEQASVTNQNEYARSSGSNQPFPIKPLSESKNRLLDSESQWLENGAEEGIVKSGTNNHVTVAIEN", "log2 fold change": -0.061},
      {"target": "ZRANB2 (UniProt O95218)", "sequence (O95218 whole entry, looked up)": "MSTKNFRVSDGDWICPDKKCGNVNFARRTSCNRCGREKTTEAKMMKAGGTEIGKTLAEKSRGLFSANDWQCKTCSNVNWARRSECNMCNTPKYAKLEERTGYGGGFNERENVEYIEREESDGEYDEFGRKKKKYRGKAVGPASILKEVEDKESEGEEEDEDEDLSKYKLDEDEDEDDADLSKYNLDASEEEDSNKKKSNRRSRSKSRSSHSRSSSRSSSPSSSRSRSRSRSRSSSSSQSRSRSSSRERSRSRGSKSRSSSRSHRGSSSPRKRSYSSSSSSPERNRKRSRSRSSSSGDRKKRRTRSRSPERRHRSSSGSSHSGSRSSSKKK", "log2 fold change": 0.021},
      {"target": "ZFAND6 (UniProt Q6FIF0)", "log2 fold change": -0.143},
      {"target": "YWHAZ (UniProt E7ESK7)", "log2 fold change": 0.083},
      {"target": "ZMYM1 (UniProt Q5SVZ6)", "log2 fold change": -0.012},
      {"target": "ZNF239 (UniProt Q16600)", "log2 fold change": -0.082},
      {"target": "YAE1 (UniProt Q9NRH1)", "log2 fold change": -0.014},
      {"target": "YWHAQ (UniProt P27348)", "sequence (P27348 whole entry, looked up)": "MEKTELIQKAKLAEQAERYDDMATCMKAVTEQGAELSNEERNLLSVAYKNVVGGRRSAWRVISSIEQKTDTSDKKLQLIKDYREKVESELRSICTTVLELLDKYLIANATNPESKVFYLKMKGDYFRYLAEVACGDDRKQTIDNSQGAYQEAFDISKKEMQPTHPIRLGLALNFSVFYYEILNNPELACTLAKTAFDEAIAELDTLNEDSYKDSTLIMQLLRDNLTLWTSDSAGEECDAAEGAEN", "log2 fold change": -0.089},
      {"target": "ZW10 (UniProt O43264)", "log2 fold change": -0.004},
      {"target": "YES1 (UniProt P07947)", "sequence (P07947 whole entry, looked up)": "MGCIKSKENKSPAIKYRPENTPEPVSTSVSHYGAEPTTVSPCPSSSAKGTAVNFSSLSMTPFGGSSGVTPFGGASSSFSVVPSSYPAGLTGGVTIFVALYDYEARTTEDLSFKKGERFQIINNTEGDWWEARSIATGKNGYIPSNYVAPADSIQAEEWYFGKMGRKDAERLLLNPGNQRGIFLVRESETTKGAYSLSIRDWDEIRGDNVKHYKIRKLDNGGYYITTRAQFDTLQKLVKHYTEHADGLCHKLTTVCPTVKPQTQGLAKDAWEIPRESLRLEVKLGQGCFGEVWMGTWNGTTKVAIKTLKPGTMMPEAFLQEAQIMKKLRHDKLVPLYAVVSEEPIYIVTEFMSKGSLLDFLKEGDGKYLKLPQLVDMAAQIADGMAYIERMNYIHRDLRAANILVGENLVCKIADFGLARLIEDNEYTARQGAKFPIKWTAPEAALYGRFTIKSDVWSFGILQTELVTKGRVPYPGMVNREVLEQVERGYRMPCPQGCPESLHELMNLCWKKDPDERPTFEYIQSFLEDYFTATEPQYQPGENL", "log2 fold change": -0.005},
      {"target": "YOD1 (UniProt Q5VVQ6)", "log2 fold change": -0.005},
      {"target": "ZNF579 (UniProt Q8NAF0)", "log2 fold change": 0.151},
      {"target": "ZNF609 (UniProt O15014)", "log2 fold change": 0.14},
      {"target": "YIPF6 (UniProt Q96EC8)", "log2 fold change": 0.103},
      {"target": "YWHAB (UniProt P31946)", "log2 fold change": -0.004},
      {"target": "ZFPL1 (UniProt O95159)", "log2 fold change": -0.042},
      {"target": "YY1 (UniProt P25490)", "sequence (P25490 whole entry, looked up)": "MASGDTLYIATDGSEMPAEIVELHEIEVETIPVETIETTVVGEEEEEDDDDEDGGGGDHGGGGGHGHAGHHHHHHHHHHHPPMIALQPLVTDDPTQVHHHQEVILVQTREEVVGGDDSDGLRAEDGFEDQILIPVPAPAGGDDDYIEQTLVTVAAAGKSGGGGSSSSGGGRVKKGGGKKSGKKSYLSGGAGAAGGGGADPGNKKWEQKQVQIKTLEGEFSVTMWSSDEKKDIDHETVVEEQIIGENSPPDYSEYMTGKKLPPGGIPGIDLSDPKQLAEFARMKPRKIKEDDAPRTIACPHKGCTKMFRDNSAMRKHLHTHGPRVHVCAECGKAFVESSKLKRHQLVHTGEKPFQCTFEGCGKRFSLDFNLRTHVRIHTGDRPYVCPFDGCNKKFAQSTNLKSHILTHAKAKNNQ", "log2 fold change": -0.015},
      {"target": "ZNF217 (UniProt O75362)", "sequence (O75362 whole entry, looked up)": "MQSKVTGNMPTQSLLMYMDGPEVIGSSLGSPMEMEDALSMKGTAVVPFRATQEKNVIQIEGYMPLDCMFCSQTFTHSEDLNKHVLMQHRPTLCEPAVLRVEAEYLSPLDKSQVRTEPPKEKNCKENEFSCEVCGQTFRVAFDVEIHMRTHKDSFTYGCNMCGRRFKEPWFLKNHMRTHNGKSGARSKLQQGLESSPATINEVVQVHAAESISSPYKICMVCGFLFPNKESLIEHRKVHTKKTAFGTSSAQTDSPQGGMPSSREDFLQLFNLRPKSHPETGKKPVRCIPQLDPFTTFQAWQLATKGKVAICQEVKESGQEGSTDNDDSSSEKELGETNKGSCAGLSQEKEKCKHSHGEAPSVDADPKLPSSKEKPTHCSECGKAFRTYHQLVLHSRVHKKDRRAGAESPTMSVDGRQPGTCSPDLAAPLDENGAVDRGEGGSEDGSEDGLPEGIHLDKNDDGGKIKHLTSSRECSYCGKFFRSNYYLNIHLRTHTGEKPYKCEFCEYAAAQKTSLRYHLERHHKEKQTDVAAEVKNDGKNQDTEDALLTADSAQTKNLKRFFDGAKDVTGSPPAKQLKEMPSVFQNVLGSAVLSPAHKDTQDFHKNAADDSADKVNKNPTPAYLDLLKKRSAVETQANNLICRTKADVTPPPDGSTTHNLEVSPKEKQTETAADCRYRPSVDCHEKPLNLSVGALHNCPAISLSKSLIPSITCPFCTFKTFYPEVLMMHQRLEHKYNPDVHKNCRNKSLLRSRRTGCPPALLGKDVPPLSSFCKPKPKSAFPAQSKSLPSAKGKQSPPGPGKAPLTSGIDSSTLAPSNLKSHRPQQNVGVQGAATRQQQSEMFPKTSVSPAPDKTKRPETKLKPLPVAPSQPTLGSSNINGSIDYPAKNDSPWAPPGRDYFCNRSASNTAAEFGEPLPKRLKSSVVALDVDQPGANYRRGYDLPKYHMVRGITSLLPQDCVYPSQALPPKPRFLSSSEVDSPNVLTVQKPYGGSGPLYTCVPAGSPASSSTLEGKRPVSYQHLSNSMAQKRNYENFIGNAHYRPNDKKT", "log2 fold change": -0.003},
      {"target": "ZNF511 isoform 1 (UniProt Q8NB15)", "sequence (Q8NB15 whole entry, looked up)": "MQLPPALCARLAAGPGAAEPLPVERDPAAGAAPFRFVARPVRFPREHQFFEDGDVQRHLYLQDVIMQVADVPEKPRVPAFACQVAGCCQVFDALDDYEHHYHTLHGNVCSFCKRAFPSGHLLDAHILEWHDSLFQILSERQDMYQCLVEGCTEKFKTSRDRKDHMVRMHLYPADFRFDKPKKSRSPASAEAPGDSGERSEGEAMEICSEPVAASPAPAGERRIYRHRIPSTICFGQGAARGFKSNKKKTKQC", "log2 fold change": -0.123},
      {"target": "ZNF277 (UniProt Q9NRM2)", "log2 fold change": 0.286},
      {"target": "ZCCHC9 (UniProt Q8N567)", "log2 fold change": 0.222},
      {"target": "YLPM1 (UniProt P49750)", "log2 fold change": 0.005},
      {"target": "ZEB2 (UniProt O60315)", "log2 fold change": 0.368},
      {"target": "ZC3H8 (UniProt Q8N5P1)", "sequence (Q8N5P1 whole entry, looked up)": "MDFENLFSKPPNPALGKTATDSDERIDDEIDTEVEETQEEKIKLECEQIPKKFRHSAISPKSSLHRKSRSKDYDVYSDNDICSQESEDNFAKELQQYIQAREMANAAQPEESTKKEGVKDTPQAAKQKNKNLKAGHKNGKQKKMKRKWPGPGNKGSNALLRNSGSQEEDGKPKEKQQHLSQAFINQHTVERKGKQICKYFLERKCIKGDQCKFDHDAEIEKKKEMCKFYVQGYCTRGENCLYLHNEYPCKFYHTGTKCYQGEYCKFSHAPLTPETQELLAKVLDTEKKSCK", "log2 fold change": 0.091},
      {"target": "ZDHHC8 isoform 3 (UniProt Q9ULC8)", "log2 fold change": 0},
      {"target": "ZBTB21 (UniProt Q9ULJ3)", "log2 fold change": 0.244},
      {"target": "ZMAT2 (UniProt Q96NC0)", "log2 fold change": -0.042},
      {"target": "YBX1 (UniProt P67809)", "sequence (P67809 whole entry, looked up)": "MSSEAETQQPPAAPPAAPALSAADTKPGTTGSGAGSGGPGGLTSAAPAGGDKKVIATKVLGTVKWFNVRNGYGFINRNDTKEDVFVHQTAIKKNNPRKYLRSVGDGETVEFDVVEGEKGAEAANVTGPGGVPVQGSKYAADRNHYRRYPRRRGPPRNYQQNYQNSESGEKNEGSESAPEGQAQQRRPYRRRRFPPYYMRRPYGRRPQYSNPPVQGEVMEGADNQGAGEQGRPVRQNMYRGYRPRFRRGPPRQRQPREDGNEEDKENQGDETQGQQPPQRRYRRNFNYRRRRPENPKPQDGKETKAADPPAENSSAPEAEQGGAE", "log2 fold change": 0.115},
      {"target": "ZDHHC7 isoform 2 (UniProt Q9NXF8)", "sequence (Q9NXF8 whole entry, looked up)": "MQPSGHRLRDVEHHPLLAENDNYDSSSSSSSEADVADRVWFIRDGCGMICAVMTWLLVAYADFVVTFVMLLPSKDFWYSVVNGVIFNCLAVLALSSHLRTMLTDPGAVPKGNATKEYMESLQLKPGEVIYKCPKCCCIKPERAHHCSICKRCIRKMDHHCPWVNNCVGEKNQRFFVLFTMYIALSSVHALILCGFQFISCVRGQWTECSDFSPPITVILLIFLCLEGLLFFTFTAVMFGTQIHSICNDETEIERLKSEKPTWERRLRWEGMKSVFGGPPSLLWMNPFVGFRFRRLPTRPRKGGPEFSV", "log2 fold change": 0.135}
    ]}
  ]
}
